FEN1 inhibitor: human FEN1 inhibition; P39748; Potency, µM (highest dose often 114 µM), actives largely listed as inhibitors; 0.35% of 390,000 active; Recombinant FEN1 flap cleavage, fluorescence, 15 min; further: nearly all actives have a fitted effect of over 65% in size
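With each library titrated from low to high concentration, compounds met 10 nM FEN1 for 15 min at room temperature before 50 nM substrate was added; readings at 0 and 15 min fed four-parameter Hill curve fits.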
POLI inh: inhibitors of human DNA polymerase iota; Pol iota fluorescent replication assay, 10 min; Q9UNA4; 1% of 390,000 active; Potency, µM (highest dose often 115 µM), hits mostly inhibitors
Target sequence (Q9UNA4 whole entry, looked up): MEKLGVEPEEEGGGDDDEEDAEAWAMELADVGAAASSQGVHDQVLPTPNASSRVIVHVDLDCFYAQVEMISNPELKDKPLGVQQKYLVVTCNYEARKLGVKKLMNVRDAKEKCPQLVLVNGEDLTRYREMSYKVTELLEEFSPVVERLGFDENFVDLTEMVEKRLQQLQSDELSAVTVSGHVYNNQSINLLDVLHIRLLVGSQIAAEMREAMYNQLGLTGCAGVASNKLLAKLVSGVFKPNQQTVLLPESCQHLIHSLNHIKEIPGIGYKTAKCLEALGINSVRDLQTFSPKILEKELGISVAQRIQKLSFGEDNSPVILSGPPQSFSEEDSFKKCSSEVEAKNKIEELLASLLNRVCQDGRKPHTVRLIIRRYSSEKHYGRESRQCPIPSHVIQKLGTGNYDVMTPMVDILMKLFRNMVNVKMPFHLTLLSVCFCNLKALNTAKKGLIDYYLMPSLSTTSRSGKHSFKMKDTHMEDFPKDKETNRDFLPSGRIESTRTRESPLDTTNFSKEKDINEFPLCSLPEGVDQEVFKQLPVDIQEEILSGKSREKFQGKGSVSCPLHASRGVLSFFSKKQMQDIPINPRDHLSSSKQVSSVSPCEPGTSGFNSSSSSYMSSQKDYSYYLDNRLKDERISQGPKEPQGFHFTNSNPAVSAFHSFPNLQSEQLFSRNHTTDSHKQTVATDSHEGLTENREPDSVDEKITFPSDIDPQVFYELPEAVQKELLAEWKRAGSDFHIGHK
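Pol iota at 10 nM preincubated 15 min with compounds at room temperature; reaction started with fluorescent substrate, 50 nM final. Fluorescence read kinetically at 0 and 10 min; buffer-only wells as negative control.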
WRN inhibitor: inhibitors of human WRN helicase | Q14191 | WRN helicase unwinding, fluorescent forked duplex, kinetic | 0.46% of 360,000 active | Potency, µM (top dose mostly 114 µM), most hits filed as inhibitors; further: nearly all actives have a fitted effect of over 55% in size
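Fluorescence dequenching readout, ex 525 nm/em 598 nm, kinetic mode: forked duplex DNA (100 nM final) with adjacent fluorophore and quencher unwound by WRN (20 nM final) with 2 mM ATP. Compound preincubation 15 min, room temperature.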
Pol beta inh: inhibitors of human DNA polymerase beta; AID 485314; 1.3% of 340,000 active; Potency, µM (doses to about 114 µM), actives largely listed as inhibitors; Pol beta primer extension/strand displacement, fluorescence kinetic
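Reaction started by 50 nM substrate onto compound-treated Pol beta (10 nM, 15 min preincubation, room temperature); plates read at 0 min and 10 min. Normalized concentration-effect data fitted by four-parameter Hill equation.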
POLH inh: blocks human DNA polymerase eta activity | recombinant Pol eta, fluorescent DNA replication assay | Potency, µM (titrated, usually from 114 µM), hits mostly inhibitors | 1.2% of 390,000 active
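Pol eta at 10 nM preincubated with compounds 15 min at room temperature; reaction started with fluorescent substrate (50 nM final) and read kinetically at 0 and 10 min.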
Pol kappa inh: DNA polymerase kappa (human) inhibition; AID 588579; Q9UBT6; 0.53% of 400,000 active; purified Pol kappa, fluorescent DNA synthesis assay, 10 min; Potency, µM (doses to about 107 µM), usual class: inhibitors
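Inhibition of 10 nM Pol kappa is measured by a fluorescent read-out at 0 and 10 min following addition of 50 nM substrate (final), with a 15-min room-temperature compound preincubation.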
Each line names hits and unclear results; the compound was inactive in the other large screens. Hits are enriched below; roughly 2.4% of the tested compounds scored in any of these assays. The call rests on the fitted dose curve; in most records, active means well fitted curve in the direction sought with a large enough effect; inconclusive means small, poorly fitted or top-dose-only effect, or another doubt; inactive means no such curve, though single readings can be large; an effect the other way counts as inactive or inconclusive.

COc1ccc(C2=C(C)C(N3CCC(C(=O)Nc4ccccc4F)CC3)=NS2(=O)=O)cc1	POLI inh inconclusive, Pol beta inh 22µM (no result: WRN inhibitor, POLH inh)
COc1cc(C=O)ccc1OCc1cn(CC(=O)c2ccc(O)cc2)nn1	none (no result: Pol beta inh)
Cc1nn(CCC(=O)NCc2cccc(Br)c2)c(=O)c2nn(-c3ccccc3)c(C)c12	none (no result: WRN inhibitor)
COc1cc(/C=C2\C(=N)N3N=C(C(C)C)SC3=NC2=O)ccc1OCCOc1ccc(NC(C)=O)cc1	none
CCOC(=O)CN1C(=N)N(c2nc(NC(C)C)nc(OC)n2)CC1=O	POLI inh 79.4µM
CC1(OC(=O)C2CCCC2)C(=O)C=C2C=C(c3ccsc3)N(CCCCO)C=C2C1=O (stereo not given)	none
Cc1cc(C)c(C)c(S(=O)(=O)N[C@@H](C)C(=O)OCc2cc(=O)n3cc(Br)ccc3n2)c1C	POLI inh 50.1µM, Pol beta inh 8.91µM, POLH inh inconclusive, Pol kappa inh inconclusive
Nc1nc(SCC(=O)N2N=C3/C(=C\c4ccco4)CCCC3C2c2ccco2)n[nH]1 (stereo not given)	POLI inh 40µM, POLH inh inconclusive (no result: Pol beta inh)
COc1cc2nc(CCc3nc4cc(OC)c(OC)cc4[nH]3)[nH]c2cc1OC	POLI inh 2.5µM, Pol kappa inh 3.2µM (no result: WRN inhibitor, Pol beta inh, POLH inh)
CC(=O)c1ccc(OCc2cn(CC(=O)c3ccc(O)cc3)nn2)c(C)c1	none (no result: FEN1 inhibitor, POLI inh, Pol beta inh, Pol kappa inh)
CCOC(=O)c1c(-c2ccccc2)csc1NC(=O)c1cc(-c2cccc(OC)c2)on1	FEN1 inhibitor inconclusive (no result: WRN inhibitor)
COc1cccc(N2C(=O)C(c3ccccc3)=C(c3nc4ccccc4s3)C2NC(C)=O)c1 (stereo not given)	Pol beta inh 89µM
COc1ccc2c(c1)CCc1c(C(=O)Nc3c(C)nn(Cc4ccc(C)cc4)c3C)noc1-2	none (no result: WRN inhibitor)
CCn1c(=O)c(-[n+]2ccccc2)c(O)c2ccccc21	FEN1 inhibitor 35µM, POLI inh inconclusive
COc1cc(/C=N/NC(=O)c2ccc3c(c2)OCCO3)cc(Br)c1O	none
Oc1cc(NCCc2cccnc2)cc2cccnc12	POLI inh 35.5µM (no result: WRN inhibitor, Pol beta inh)
CCOc1ccccc1-c1noc(CCCC(=O)Nc2cccc(C(F)(F)F)c2)n1	none (no result: WRN inhibitor)
O=C(NCc1nc2ccccc2[nH]1)c1ccc(S(=O)(=O)N2CCCC2)cc1	none
Cc1ccc(OCC(=O)N/N=C/C=C/c2ccco2)c(Br)c1	POLI inh 50µM, Pol kappa inh 79µM
CC(=O)Nc1ccc(S(=O)(=O)Nc2cccc(-n3cnnn3)c2)cc1	none
COc1ccccc1Nc1nnc(SCC(=O)N2CCCC2=O)s1	none
C[N+]1(CC(=O)c2ccc(O)c(O)c2)CCOCC1	POLI inh inconclusive (no result: WRN inhibitor, Pol beta inh, POLH inh)
Cc1c(C(=O)O)c(O)cc2c1C(=O)c1c(O)c([C@H]3O[C@H](CO)[C@@H](O)[C@H](O)[C@H]3O)c(O)c(O)c1C2=O	FEN1 inhibitor 50µM, POLI inh 79µM, Pol kappa inh 3.2µM (no result: WRN inhibitor, Pol beta inh, POLH inh)
Cc1cccc(N2CC(C(=O)Nc3nnc(SCC(=O)N4CCOCC4)s3)CC2=O)c1 (stereo not given)	POLI inh inconclusive, Pol beta inh 28µM, POLH inh 45µM
O=C(NCc1ccccn1)c1ccc(Cn2c(=S)[nH]c3ccc(Br)cc3c2=O)cc1	none
O=C(N/N=C/C=C/c1ccco1)c1ccncc1	POLI inh 16µM, Pol kappa inh 79µM
CCCCC1=CC2=C(c3ccco3)C(=O)C(C)(OC(=O)c3ccc(OC)cc3)C(=O)C2=CN1Cc1ccco1 (stereo not given)	POLI inh 3.98µM, Pol beta inh 10µM, Pol kappa inh 50.1µM
Cc1ccc2nc(Cl)c(C3CC(c4cccs4)=NN3C(=O)CCCC(=O)O)cc2c1 (stereo not given)	POLI inh inconclusive
Cc1cc(=O)oc2cc(Oc3ncccc3[N+](=O)[O-])ccc12	Pol beta inh inconclusive
C=CCn1c(Sc2ncc([N+](=O)[O-])s2)n[nH]c1=O	POLI inh 10µM
O=C(Cc1ccc(Cl)cc1)c1ccc(O)cc1	POLI inh 50µM
CC[N+]1(C)CCC(O)(c2ccc(OC)cc2)C(C(=O)c2ccc(OC)cc2)C1 (stereo not given)	POLI inh inconclusive, WRN inhibitor 10µM, POLH inh inconclusive (no result: Pol beta inh)
CC1CCc2c(sc(NC(=O)C3CCCO3)c2C#N)C1 (stereo not given)	none
Cc1c(C(=O)OC2CCCC2)[nH]c2c1C(=O)CC(c1ccco1)C2 (stereo not given)	POLI inh inconclusive, Pol beta inh inconclusive, POLH inh inconclusive, Pol kappa inh inconclusive
N#C/C(=C/c1ccc(OC(=O)c2ccc(Br)s2)cc1)c1nc2ccccc2[nH]1	none (no result: Pol beta inh)
COc1ccc(-n2nc3c(N4CCC(C(=O)NCc5ccccc5C)CC4)nnc(C)c3c2C)cc1	POLI inh inconclusive, Pol beta inh 79.4µM
COc1cccc(N2CC(C(=O)Nc3nnc(SCCC4OCCO4)s3)CC2=O)c1 (stereo not given)	POLI inh inconclusive, POLH inh 45µM
COc1cc(/C=C2\C(=O)N(c3ccc(S(N)(=O)=O)cc3)N=C2C)ccc1OC(=O)c1ccco1	POLI inh 2.5µM, Pol beta inh inconclusive
CN(C)C(=O)c1ccc(-c2cc(NCc3ccccc3)ncn2)cc1	none (no result: FEN1 inhibitor, POLI inh, WRN inhibitor, Pol beta inh, POLH inh)
Cc1ccc(CSC2=Nc3ccccc3C3=NC(CC(=O)NC4CCCCC4)C(=O)N23)cc1 (stereo not given)	none (no result: WRN inhibitor, POLH inh)
COc1ccc(-c2csc(NC(=O)c3ccccc3NS(=O)(=O)c3ccc(C)cc3)n2)cc1	FEN1 inhibitor inconclusive, POLI inh 31.6µM, Pol beta inh inconclusive, POLH inh 20µM, Pol kappa inh inconclusive
CCc1ccccc1NC(=O)c1sc2nc3n(c(=O)c2c1C)CCC3	none (no result: WRN inhibitor)
Nc1ccc2cc3ccc(N)cc3nc2c1	Pol kappa inh 9.5µM (no result: FEN1 inhibitor, POLI inh, WRN inhibitor, Pol beta inh, POLH inh)
COc1ccccc1/C=N/NC(=O)c1ccc(NC(=O)c2cccc([N+](=O)[O-])c2)cc1	none (no result: FEN1 inhibitor, POLI inh, WRN inhibitor, POLH inh, Pol kappa inh)
C/C(N)=C(/C#N)C(=O)CSc1nc2ccccc2c(=O)n1Cc1ccc(C)cc1	POLI inh inconclusive
O=C(CCl)N1CCN2C(=O)c3ccccc3C12c1ccc(Cl)cc1 (stereo not given)	POLH inh 79.4µM
Cc1ccc(C)c(N2CCN(S(=O)(=O)c3ccc4[nH]c(=O)ccc4c3)CC2)c1	POLI inh inconclusive, Pol beta inh 28µM, POLH inh inconclusive
Cc1ccccc1/C=C1\Oc2ccccc2C1=O	none (no result: Pol beta inh)
O=C(O)c1ccc2c(c1)C(=O)/C(=C/c1ccccc1)C2=O	FEN1 inhibitor 39.8µM, POLI inh inconclusive, WRN inhibitor inconclusive, POLH inh 2.82µM, Pol kappa inh 25.1µM
O=C(O)c1ccccc1-c1ccc(C(F)(F)F)cc1	none (no result: FEN1 inhibitor, POLI inh, WRN inhibitor, Pol beta inh, POLH inh)

Screening data from PubChem BioAssay.
